Mot1-301 SUMO: yeast Mot1-301 growth rescue at high temperature, primary screen, SUMOylation pathway inhibitor project, S. cerevisiae, ATP luminescence, 38.5C; growth rescue, % at 18.8 µM; S. cerevisiae Mot1-301 growth rescue; percent above DMSO median, 100 means doubled; 1% of 320,000 active;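 active means every valid replicate shows activation above 250% relative to neutral control wells; inactive means the rest, any valid replicate at or below 250%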;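 further: OY570 slx delta 5 strain wells were the positive control but not used for scaling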
tim23-1 inh: growth inhibitors of tim23-1 mutant yeast, primary screen, luminescence, uHTS. 1.3% of 330,000 active. inhibition, % at 20 µM. S. cerevisiae tim23-1 growth, BacTiter-Glo luminescence, 24 h;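 active means growth inhibition of the mutant yeast at or above 50%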;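 further: temperature-sensitive mutant grown at 25 °C; plate controls were DMSO-treated mutant yeast for no effect and medium wells lacking yeast for full effect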
tim10-1 inh: growth inhibitors of tim10-1 mutant yeast, primary screen, luminescence, uHTS. inhibition, % at 20 µM. S. cerevisiae tim10-1 ts strain growth, BacTiter-Glo, 24 h. 2.2% of 330,000 active;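 active means inhibition of at least 40%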;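 further: mutant grown at 25 °C; 0% = DMSO wells with yeast and 100% = wells holding no yeast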
TIM10 inh: growth inhibitors of isogenic TIM10 control yeast, primary screen, counter-screen for tim10-1 yeast inhibitor project, luminescence, uHTS | inhibition, % at 10 µM | S. cerevisiae TIM10 strain growth, BacTiter-Glo luminescence, 24 h | AID 463195, 2010 | 1.4% of 330,000 active;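 active means inhibition of 40% or more at the single tested concentration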;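 further: wild-type TIM10 isogenic control strain grown at permissive 25 °C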
PfHsp90 set2: growth inhibition of PfHsp90-expressing yeast, primary screen, antimalarial PfHsp90 inhibitor project, S. cerevisiae, BacTiter-Glo luminescence, single point, set 2 | BacTiter-Glo ATP, 48 h; yeast lacking PDR1 and PDR3 efflux regulators | inhibition, % at 9.4 µM | AID 504621, 2011 | 0.32% of 310,000 active;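 active means every replicate shows inhibition above about 80%, whatever the replicate mean, limit read from the data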;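 further: 0% = DMSO neutral controls and 100% = 20 µM radicicol positive controls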
tim23-1 confirm: tim23-1 mutant yeast growth inhibitors, confirmation, luminescence, single concentration | shares compounds with tim23-1 inh | 83% of 4,400 active | S. cerevisiae tim23-1 growth, BacTiter-Glo luminescence, 24 h | inhibition, % at 20 µM;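 active means inhibition above about 39% in either of two replicate wells at 20 µM, limit read from the data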;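 further: temperature-sensitive tim23-1 mutant grown at 25 °C; 0% = DMSO wells with yeast and 100% = medium wells without yeast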
An asterisk follows results filed as active; . = no result shown. Most compounds without a hit are left out; they make up all but 4.4% or so of the library.

SMILES | Mot1-301 SUMO | tim23-1 inh | tim10-1 inh | TIM10 inh | PfHsp90 set2 | tim23-1 confirm
O=C(CN1C(=O)c2ccccc2S1(=O)=O)c1ccc(Cl)cc1Cl | 15.3 | 51.3* | 32.5 | 7.8 | . | 23.9
CCN(CC)C(=O)c1nc[nH]c1C(=O)O[C@@H](C)c1ccccc1 | -10.6 | 12.0 | -2.1 | -0.6 | 20.0 | .
COc1cccc2c1C(=O)c1c(O)c3c(c(O)c1C2=O)C[C@](O)(C(C)=O)C[C@H]3O[C@@H]1C[C@@H](N)[C@@H](O)[C@@H](C)O1 | -6.7 | 51.2* | 3.1 | -0.9 | -36.0 | 43.8*
CC(/C=C\c1ccccc1)=C/C(=O)O | -1.5 | 15.8 | 8.3 | 15.3 | -7.4 | .
CCOC(=O)c1cc(-c2ccccc2C)nn1CC1CC(c2ccc(OC)cc2)=NO1 (stereo unspecified) | -5.1 | 9.3 | 14.3 | -4.0 | . | .
COc1c(O)c(=O)n2c3ccccc3c3ccnc1c32 | -15.8 | 61.9* | 35.7 | 35.4 | 25.6 | 78.3*
Oc1c(Cl)cc(CN2CCOCC2)c2cccnc12 | -9.3 | 50.5* | 26.3 | 15.4 | . | 38.5
O=C1OC(CO)CN1Cc1ccccc1 (stereo unspecified) | 3.9 | 2.7 | -5.3 | 5.1 | -1.1 | .
COC(=O)[C@H](Cc1ccccc1)N1C/C=C\COc2c(Cl)cc(Cl)cc2S1(=O)=O | . | 52.2* | 20.3 | -8.8 | 28.8 | 37.5
C[C@H]1CN(S(=O)(=O)c2ccc3c(c2)OCCO3)CCN1S(=O)(=O)c1c(F)cccc1F | 23.8 | 50.9* | 21.0 | 21.5 | 5.4 | 30.6
Cc1nn(CCOc2cccc(Cl)c2)c(C)c1[N+](=O)[O-] | -7.9 | 9.6 | 14.3 | 4.1 | -3.1 | .
COc1ccccc1NC(=O)C(C)OC(=O)CC1CCCCC1 (stereo unspecified) | 6.2 | 11.4 | 29.3 | -10.8 | 7.3 | .
CC(C)(C)c1ccc(C(=O)NCc2cccnc2)cc1 | 1.1 | 9.2 | 6.9 | -0.1 | . | .
CCOc1ccc(NC(=O)COc2ccc(C(=O)NCC3CCCO3)cc2OC)cc1 (stereo unspecified) | 20.1 | 15.6 | 6.2 | 0.4 | -41.7 | .
O=C(NOC(=O)c1ccccc1)c1ccccc1 | -1.6 | 64.4* | 27.6 | 11.2 | -67.8 | 33.8
COc1c(Cl)cccc1-c1cn2ccccc2n1 | 97.9 | 55.3* | 5.7 | 20.2 | 29.5 | 33.8
Cc1ccc(C(=O)Nc2ccccc2Oc2ccccc2)o1 | -20.1 | 22.4 | 10.0 | 0.0 | -8.9 | .
CCOC(=O)Cn1nc(Cc2ccccc2)c2ccccc2c1=O | -1.9 | 17.7 | 14.1 | -2.3 | -23.1 | .
CCOc1ccccc1C(=O)N/N=C/c1coc2ccc(C)cc2c1=O | 77.2 | 63.7* | 27.5 | 18.0 | -0.9 | 65.7*
CCCCn1c(C23CC4CC(CC(C4)C2)C3)n[nH]c1=S | -7.1 | 52.9* | 33.3 | 35.7 | 1.5 | 49.8*
O=C(Nc1ccc(-c2nc3ncccc3o2)cc1)c1ccc([N+](=O)[O-])o1 | -2.4 | 64.8* | 27.1 | 36.0 | -7.7 | 82.6*
COC(=O)c1ccc(-n2c(C)cc(C(=O)CCl)c2C)cc1 | -14.1 | 52.4* | 7.4 | 33.2 | -71.1 | 30.1
COc1ccc(CCN=C(C)c2cc(C)c(C)cc2O)cc1OC | -12.8 | 5.7 | -5.1 | 5.5 | 27.0 | .
CCOC(=O)Nc1ccc2c(c1)Nc1ccccc1S2 | 2.1 | 61.7* | 33.0 | 35.6 | 2.3 | 51.7*
COc1cccc(CNC(=O)c2cc(S(=O)(=O)N3CCOCC3)ccc2N2CCCC2)c1 | -7.0 | 13.1 | 19.2 | 10.2 | -3.4 | .
SMILES | Mot1-301 SUMO | tim23-1 inh | tim10-1 inh | TIM10 inh | PfHsp90 set2 | tim23-1 confirm
COc1cc2[nH]c(C(=O)N3CCN(c4ccccc4F)CC3)cc2c(OC)c1OC | -8.0 | 50.9* | 37.0 | 24.0 | -4.1 | 38.0
Brc1ccc(N=NNc2ccccc2)cc1 | 276.6 | 32.6 | 31.4 | 14.8 | -9.8 | .
CC(C)(C)C(=O)Nc1nnc(SCc2cccc(F)c2)s1 | -21.9 | 30.3 | 2.8 | 8.0 | -4.0 | .
Cn1ncc(C#N)c1NC(=O)C1CC(c2ccc(Cl)c(Cl)c2)=NO1 (stereo unspecified) | -12.7 | 16.5 | 16.5 | 10.7 | 38.1 | .
O=C(N/N=C/c1coc2ccccc2c1=O)c1ccc(Cl)cc1 | 12.3 | 53.8* | 24.7 | 20.8 | 13.3 | 42.8*
O=S(=O)(Nc1cccc(-c2nc3cccnc3s2)c1)c1ccc2c(c1)OCCO2 | 25.9 | 58.5* | 38.5 | 28.6 | -23.4 | 52.5*
Cc1ccc2occ(/C=N/NC(=O)c3ccccc3Br)c(=O)c2c1 | -5.1 | 63.0* | 30.7 | 22.9 | 2.0 | 66.2*
O=S(=O)(Cc1ccc(Cl)cc1)N1CCN(Cc2ccc3c(c2)OCO3)CC1 | 4.8 | -19.5 | -3.9 | -24.4 | 4.7 | .
O=C(COC(=O)c1ccc(O)cc1)c1ccc2c(c1)OCCO2 | . | 59.8* | -17.0 | -16.6 | . | 22.1
CCOC(=O)CNC(=O)N1CCC(CCC(=O)N(C)Cc2ccccc2)CC1 | -4.9 | -14.7 | 0.6 | 2.2 | -8.5 | .
COc1ccc(S(=O)(=O)N2CCCCCC2)cc1NC(=O)CN(C)Cc1ccc2c(c1)OCO2 | -3.6 | 30.1 | 19.4 | 12.5 | . | .
Cc1cc(C)cc(N(C(C)C(=O)NC2CCCC2)S(C)(=O)=O)c1 (stereo unspecified) | 8.0 | 88.5* | 12.1 | -10.9 | -20.8 | 11.0
COc1cccc(C2C3=C(CC(C)(C)CC3=O)Nc3cc(OC)c(OC)cc32)c1 (stereo unspecified) | 3.8 | 11.7 | 23.5 | 2.3 | . | .
CCCc1[nH][nH]c(=O)c1C(c1ccc(Br)cc1)C(C#N)C#N (stereo unspecified) | 12.1 | 59.4* | 32.9 | 34.9 | 6.3 | 35.0
Cc1nn(-c2ccccc2)c2c1C(c1cccs1)C(C#N)=C(N)O2 (stereo unspecified) | 9.7 | 61.0* | 24.5 | 32.2 | -0.8 | 59.6*
O=C1C(Cl)=C(N2CCCC2)C(=O)N1c1ccc(F)cc1 | 2.0 | 25.1 | 7.3 | -2.4 | -0.9 | .
Cc1ccc(S(=O)(=O)N2CCCCCC2)cc1C(=O)NCc1ccccn1 | -28.8 | 9.8 | -0.8 | 14.3 | -22.8 | .
O=C(Nc1ccccc1)N(CCc1nc2ccccc2[nH]1)C1CCCC1 | -9.1 | 3.8 | 13.7 | 8.3 | . | .
CC(C)NC(=O)c1cc2c(C(F)(F)F)nn(C)c2s1 | 32.0 | -12.0 | -11.2 | -7.3 | -7.7 | .
C#CCOCCOCCOCCNc1nc(N2CCN(C(=O)[C@H](CCCN=C(N)N)n3cc(C(N)[C@@H](C)CC)nn3)CC2)nc(N2CCN(C(=O)[C@H](CCC(=O)O)n3cc([C@@H](N)CO)nn3)CC2)n1 (stereo partly specified) | -25.4 | -7.5 | -10.3 | 1.5 | 5.5 | .
Cc1cc(C)c(C)c(S(=O)(=O)NCCN2CCOCC2)c1C | -3.4 | -5.1 | 5.3 | -13.1 | -3.4 | .
